Measured values: PubChem BioAssay AID1018 (Sanford-Burnham Center for Chemical Genomics, 2008)
About 15 (0.007%) of roughly 200,000 compounds were called active. For the sample, actives were picked, then their nearest neighbours and some compounds at random. Unmarked numbers belong to inactive results. Rule as the data show it: active = displacement above about 50%; inactive = the rest.

Molecular target: E3 ubiquitin-protein ligase XIAP (Homo sapiens) (UniProt P98170)
Experiment: small molecules displacing peptide from XIAP – biochemical, IAP family, fluorescence polarization (AID 1018)
Conditions: XIAP BIR domain, at 20 µM, hits give high values

E3 ubiquitin-protein ligase XIAP (Homo sapiens), sequence (P98170 whole entry, looked up): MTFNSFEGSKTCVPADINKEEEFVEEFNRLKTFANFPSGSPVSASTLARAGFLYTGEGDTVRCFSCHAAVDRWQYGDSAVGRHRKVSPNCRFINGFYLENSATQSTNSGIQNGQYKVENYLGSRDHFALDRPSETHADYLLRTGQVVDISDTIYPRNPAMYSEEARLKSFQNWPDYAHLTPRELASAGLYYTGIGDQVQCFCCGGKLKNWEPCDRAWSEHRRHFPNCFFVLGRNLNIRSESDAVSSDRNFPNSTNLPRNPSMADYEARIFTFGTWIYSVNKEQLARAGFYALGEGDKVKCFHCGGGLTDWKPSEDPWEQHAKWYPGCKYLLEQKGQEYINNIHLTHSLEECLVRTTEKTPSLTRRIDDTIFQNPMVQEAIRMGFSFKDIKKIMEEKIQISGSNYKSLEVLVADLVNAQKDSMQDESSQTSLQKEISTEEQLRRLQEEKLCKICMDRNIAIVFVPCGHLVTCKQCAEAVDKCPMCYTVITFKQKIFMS

SMILES	displacement
C=C(C)C1Cc2c(C)nn(-c3cccc4ccccc34)c2C1 (stereo not given)	-4.8%
CCOC(=O)C1=C(C)NC(=NC)SC1c1ccccc1 (stereo not given)	-5%
Cc1cc(OCC(=O)C(C)(C)C)c2c(C)c(C)c(=O)oc2c1	-1.7%
O=C(Nc1nnc(Cc2ccc(Cl)cc2)s1)C1CCCO1 (stereo not given)	-3.9%
O=c1c(Cc2ccc(F)cc2)c(O)ccn1CCc1ccccn1	-4.4%
Cc1c(N)cccc1-n1cnnn1	-4%
CCC(C)NC(=O)Cc1c(OC)ccc2cc(Br)ccc12 (stereo not given)	-4.6%
O=C1NC2=C(CCc3ccccc32)C(c2ccccc2)N1 (stereo not given)	-5.4%
COC(=O)C(NNc1ccccc1C)(NC(=O)c1ccc(F)cc1)C(F)(F)F (stereo not given)	-3.9%
COc1ccccc1N1CCN(C(=O)CCN2C(=O)c3cccc4cccc(c34)C2=O)CC1	-4.4%
Cc1ccc(C(=O)Nc2ncc(C)s2)o1	-3.4%
CCc1c(C)nc2c(Br)cccc2c1SCCC#N	-0.5%
O=C(COC(=O)c1cccc(S(=O)(=O)N2CCc3ccccc32)c1)Nc1ccc(Cl)cn1	-4.3%
CCN1/C(=C/c2ccc3cc(C)ccc3[n+]2C)Sc2ccc3sccc3c21	72.1% (active)
CC(C)(C)C1=C(C#N)C(c2ccncc2)C(C#N)=C(N)O1 (stereo not given)	-0.4%
Cc1ccc(-n2c(-c3ccccc3)c[n+]3c2CCc2ccccc2-3)c(C)c1	-4.9%
COc1ccc(CN2C(=O)c3cccnc3C2Nc2cc(Cl)ccc2OC)cc1 (stereo not given)	63.8% (active)
Cc1cc(F)ccc1N1CCC(N2CCN(C(C)C)C(CCO)C2)CC1 (stereo not given)	-1.1%
CCCNC(=O)C12CCC(C)(c3nc4cc(C)c(C)cc4nc31)C2(C)C (stereo not given)	-3%
CC(=O)NC1C(=O)N(CCc2ccccc2)c2ccccc21 (stereo not given)	1.5%

SMILES	displacement
COc1ccc(CN2C(=O)c3cccnc3C2Nc2ccc(OC)c(Cl)c2)cc1 (stereo not given)	-2%
Cc1cccc2cc(COC(=O)C(C)C)c(=O)[nH]c12	-4.3%
Nc1nc(-c2ccco2)nn1S(=O)(=O)c1ccc(Cl)cc1	-2.1%
O=C(c1cc(COc2ccc(F)cc2F)on1)N1CCSCC1	-0.5%
O=C(O)CCCc1nc(-c2ccc(Cl)cc2)no1	70.8% (active)
O=C1c2ccccc2-c2onc3ccc(N4CCCC4)c1c23	-14.9%
O=C(O)CCCc1nc(-c2ccccc2)no1	-1.3%
O=C(CCCOc1ccccc1)Nc1ccc(S(=O)(=O)N2CCOCC2)cc1	-4.6%
Cc1ccc(NC(=O)COC(=O)c2ccc3c(c2)NC(=O)C2CCCN32)cc1 (stereo not given)	-1.5%
CC(C)Oc1cccc(C(=O)C2CCCN(Cc3ccc4nonc4c3)C2)c1 (stereo not given)	-5.9%
CC1CCCN(C(=O)c2ccc3c(=O)n(C4CCCC4)c(=S)[nH]c3c2)C1 (stereo not given)	-8.7%
O=C(Cn1cc2c(n1)CCCCC2)NC1CCN(Cc2ccccc2)CC1	-4.9%
O=C(NC1CCCC1)C(c1ccncc1)N(Cc1ccco1)C(=O)c1ccc(-c2ccccc2)[nH]1 (stereo not given)	-0.5%
O=C(COC(=O)c1ccc[n+]([O-])c1)Nc1c(Br)cc([N+](=O)[O-])cc1Br	-4.5%
COc1ccc(-c2nc(CC(=O)O)cs2)cc1OC	-0.6%
Cc1c(C(=O)C(=O)NCC2CCCO2)c2ccccc2n1C (stereo not given)	-2.9%
CC(=O)Nc1cccc(NC(=O)Nc2cccc(Cl)c2C)c1	-2.6%
CCN1CCN(C(=S)Nc2cc(S(=O)(=O)N(CC)CC)ccc2C)CC1	-2.7%
CN(C)CCNC(=O)c1ccccc1	-5.4%
Cn1c(=O)[nH]c(=O)c2c1nc(N1CCCCC1)n2CCSc1nc2ccccc2o1	-3.9%

SMILES	displacement
O=C(OCCC1Oc2cccnc2NC1=O)c1ccc(F)cc1 (stereo not given)	-2.6%
Cc1ccc2nc(C3CCCN(C(=S)Nc4ccccc4C)C3)[nH]c2c1 (stereo not given)	-10%
CC1=C(C(=O)Nc2ccccc2)C(c2ccccc2[N+](=O)[O-])NC(=O)N1 (stereo not given)	-1.5%
CCN(CC)S(=O)(=O)c1ccc(C)c(NC(=O)COC(=O)CNC(=O)c2ccc(C(C)(C)C)cc2)c1	-10.4%
CC(C)(C)n1nnnc1C(c1ccncc1)N(Cc1ccccc1)Cc1ccco1 (stereo not given)	-4.2%
O=C(O)C(Cc1ccccc1)N1Cc2ccccc2C1=O (stereo not given)	-8.8%
O=C(CNC(=O)c1ccc(N2C(=O)c3ccccc3C2=O)cc1)OCC(=O)c1ccccc1	-3.8%
CN(C)c1nc(N)nc(CSc2nnnn2-c2ccccc2)n1	-5.7%
CCN1CCCC1CNC(=O)Cn1cccc1C(=O)c1ccccc1 (stereo not given)	-6.4%
CCOc1cccc2cc(C(=O)N3CCc4ccccc43)c(=O)oc12	-88.7%
Cc1ccc(N/C(N)=N/c2nc(CSc3ccc(C)cc3)cc(=O)[nH]2)cc1	1.1%
O=S(=O)(/C=C/c1ccccc1)N1CCN(c2ccccc2)CC1	-3.9%
COc1ccccc1NCCC#N	-1.4%
COCCNC(=O)CCSCc1ccccc1F	-1.3%
Cc1ccc(Cn2nnc3c(=O)[nH]c(C4CCN(S(=O)(=O)c5ccc(C)cc5)CC4)nc32)cc1	-2%
C=CC(=O)NCCCc1cc(C(C)(C)C)c(O)c(C(C)(C)C)c1	-6.9%
Cn1nccc1C(=O)Nn1cnnc1	1.6%
CCOC(=O)c1c(-c2ccc(C)o2)csc1NC(=O)CSc1nnnn1-c1ccccc1	-8.2%
CCN(CC)CCN(C(=O)c1c(F)cccc1F)c1nc2cc(C)cc(C)c2s1	-3.6%
CCOC(=O)CSC(=S)NC(=O)c1ccc(OC)cc1	-1.6%
